Reference: the supplement of paper PMC4466140

B1: unnamed (peptide)
chain: TPRLSLPRLPNKHHW
B2: unnamed (peptide)
chain: GRLRPKRIAPWHLIQ

The binders below were run against CaNbp2 (assay: SPOT peptide array binding signal intensity (averaged, normalized) (arbitrary units (background-subtracted, floor 0; scale differs between SH3 domains)); higher = stronger binding of the SH3 domain to the peptide).
Summary of the method: (§1)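 Binding signal refers to normalized, background-subtracted spot intensity averaged over replicates, expressed in arbitrary units that differ between domains. GST-fused SH3 domains from four yeast species were incubated at 10 μg/ml overnight at 4°C on cellulose membranes of synthetic 15-mer peptides with cysteines replaced by serines. Bound protein was detected with anti-GST antibody, an HRP anti-mouse secondary and luminol, and quantified with Genespotter.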

Binder | SPOT peptide array binding signal intensity
B1 | 116
B2 | 1940

These binders were tested against CaRvs167 in the same assay as above.
Summary of the method: as §1

Binder | SPOT peptide array binding signal intensity
B1 | 2.83
B2 | 9.17

The binders below were run against CaRvs167-3 in the same assay as above.
Summary of the method: as §1

Binder | SPOT peptide array binding signal intensity
B1 | 4.75
B2 | 49.2

What follows are binders tested against CaSho1 in the same assay as above.
Summary of the method: as §1

Binder | SPOT peptide array binding signal intensity
B1 | 89
B2 | 174

Each binder was assayed against CaSla1-D1-D2 in the same assay as above.
Summary of the method: as §1

Binder | SPOT peptide array binding signal intensity
B1 | 256
B2 | 143

What follows are binders tested against CaSla1-D3 in the same assay as above.
Summary of the method: as §1

Binder | SPOT peptide array binding signal intensity
B1 | 1.5
B2 | 1

Each binder was assayed against ScAbp1 in the same assay as above.
Summary of the method: as §1

Binder | SPOT peptide array binding signal intensity
B1 | 0.5
B2 | 13

The binders below were run against ScBbc1 in the same assay as above.
Summary of the method: as §1

Binder | SPOT peptide array binding signal intensity
B1 | ≤ 0
B2 | 24.5

Each binder was assayed against ScBem1-D1 in the same assay as above.
Summary of the method: as §1

Binder | SPOT peptide array binding signal intensity
B1 | 2
B2 | 8.5

Each binder was assayed against ScBzz1-D1 in the same assay as above.
Summary of the method: as §1

Binder | SPOT peptide array binding signal intensity
B1 | ≤ 0
B2 | 0.5

The binders below were run against ScBzz1-D2 in the same assay as above.
Summary of the method: as §1

Binder | SPOT peptide array binding signal intensity
B1 | 16.5
B2 | 3

The binders below were run against ScCyk3 in the same assay as above.
Summary of the method: as §1

Binder | SPOT peptide array binding signal intensity
B1 | 6
B2 | 242

These binders were tested against ScFus1 in the same assay as above.
Summary of the method: as §1

Binder | SPOT peptide array binding signal intensity
B1 | 0.5
B2 | 106

These binders were tested against ScHof1 in the same assay as above.
Summary of the method: as §1

Binder | SPOT peptide array binding signal intensity
B1 | 238
B2 | 0.25

These binders were tested against ScHse1 in the same assay as above.
Summary of the method: as §1

Binder | SPOT peptide array binding signal intensity
B1 | 216
B2 | 1020

What follows are binders tested against ScLsb1 in the same assay as above.
Summary of the method: as §1

Binder | SPOT peptide array binding signal intensity
B1 | 8
B2 | 2.5

Each binder was assayed against ScLsb2 in the same assay as above.
Summary of the method: as §1

Binder | SPOT peptide array binding signal intensity
B1 | ≤ 0
B2 | 2

The binders below were run against ScLsb3 in the same assay as above.
Summary of the method: as §1

Binder | SPOT peptide array binding signal intensity
B1 | 1330
B2 | 131

What follows are binders tested against ScLsb4 in the same assay as above.
Summary of the method: as §1

Binder | SPOT peptide array binding signal intensity
B1 | 5
B2 | 2

What follows are binders tested against ScMyo3 in the same assay as above.
Summary of the method: as §1

Binder | SPOT peptide array binding signal intensity
B1 | ≤ 0
B2 | 1

The binders below were run against ScMyo5 in the same assay as above.
Summary of the method: as §1

Binder | SPOT peptide array binding signal intensity
B1 | ≤ 0
B2 | 1.5

The binders below were run against ScNbp2 in the same assay as above.
Summary of the method: as §1

Binder | SPOT peptide array binding signal intensity
B1 | 62
B2 | 1940

The binders below were run against ScPex13 in the same assay as above.
Summary of the method: as §1

Binder | SPOT peptide array binding signal intensity
B1 | 224
B2 | 10

The binders below were run against ScRvs167 in the same assay as above.
Summary of the method: as §1

Binder | SPOT peptide array binding signal intensity
B1 | 3.33
B2 | 27.7

The binders below were run against ScSho1 in the same assay as above.
Summary of the method: as §1

Binder | SPOT peptide array binding signal intensity
B1 | 764
B2 | 195

These binders were tested against ScSla1-D1-D2 in the same assay as above.
Summary of the method: as §1

Binder | SPOT peptide array binding signal intensity
B1 | 13.5
B2 | 134

What follows are binders tested against ScSla1-D3 in the same assay as above.
Summary of the method: as §1

Binder | SPOT peptide array binding signal intensity
B1 | 1.75
B2 | 5

Each binder was assayed against SpAbp1-D1 in the same assay as above.
Summary of the method: as §1

Binder | SPOT peptide array binding signal intensity
B1 | 386
B2 | 226

These binders were tested against SpBbc1 in the same assay as above.
Summary of the method: as §1

Binder | SPOT peptide array binding signal intensity
B1 | ≤ 0
B2 | 1

These binders were tested against SpBzz1-D1 in the same assay as above.
Summary of the method: as §1

Binder | SPOT peptide array binding signal intensity
B1 | 403
B2 | 228

What follows are binders tested against SpBzz1-D2 in the same assay as above.
Summary of the method: as §1

Binder | SPOT peptide array binding signal intensity
B1 | 0.75
B2 | 1.5

The binders below were run against SpCyk3 in the same assay as above.
Summary of the method: as §1

Binder | SPOT peptide array binding signal intensity
B1 | 2
B2 | 7

These binders were tested against SpHof1 in the same assay as above.
Summary of the method: as §1

Binder | SPOT peptide array binding signal intensity
B1 | 35
B2 | 70

These binders were tested against SpHof1-2 in the same assay as above.
Summary of the method: as §1

Binder | SPOT peptide array binding signal intensity
B1 | 293
B2 | 1.5

These binders were tested against SpHof1-3 in the same assay as above.
Summary of the method: as §1

Binder | SPOT peptide array binding signal intensity
B1 | 136
B2 | 299

What follows are binders tested against SpHse1 in the same assay as above.
Summary of the method: as §1

Binder | SPOT peptide array binding signal intensity
B1 | 416
B2 | 309

These binders were tested against SpLsb1 in the same assay as above.
Summary of the method: as §1

Binder | SPOT peptide array binding signal intensity
B1 | ≤ 0
B2 | 5.5

These binders were tested against SpLsb4 in the same assay as above.
Summary of the method: as §1

Binder | SPOT peptide array binding signal intensity
B1 | 357
B2 | 95.5

What follows are binders tested against SpMyo1 in the same assay as above.
Summary of the method: as §1

Binder | SPOT peptide array binding signal intensity
B1 | 5.5
B2 | 2.5

These binders were tested against SpNbp2 in the same assay as above.
Summary of the method: as §1

Binder | SPOT peptide array binding signal intensity
B1 | 61
B2 | 110

Each binder was assayed against SpPex13 in the same assay as above.
Summary of the method: as §1

Binder | SPOT peptide array binding signal intensity
B1 | 5
B2 | 4

What follows are binders tested against SpRvs167 in the same assay as above.
Summary of the method: as §1

Binder | SPOT peptide array binding signal intensity
B1 | 302
B2 | 9

Each binder was assayed against SpSla1-D1-D2 in the same assay as above.
Summary of the method: as §1

Binder | SPOT peptide array binding signal intensity
B1 | 7
B2 | ≤ 0

These binders were tested against SpSla1-D3 in the same assay as above.
Summary of the method: as §1

Binder | SPOT peptide array binding signal intensity
B1 | ≤ 0
B2 | ≤ 0

The binders below were run against AgAbp1 in the same assay as above.
Summary of the method: as §1

Binder | SPOT peptide array binding signal intensity
B2 | 84.5

The binders below were run against AgBbc1 in the same assay as above.
Summary of the method: as §1

Binder | SPOT peptide array binding signal intensity
B2 | 22.8

What follows are binders tested against AgBem1-D1 in the same assay as above.
Summary of the method: as §1

Binder | SPOT peptide array binding signal intensity
B2 | 21

Each binder was assayed against AgBzz1-D1 in the same assay as above.
Summary of the method: as §1

Binder | SPOT peptide array binding signal intensity
B2 | 22

What follows are binders tested against AgBzz1-D2 in the same assay as above.
Summary of the method: as §1

Binder | SPOT peptide array binding signal intensity
B2 | 15.5

These binders were tested against AgCyk3 in the same assay as above.
Summary of the method: as §1

Binder | SPOT peptide array binding signal intensity
B2 | 4

The binders below were run against AgFus1 in the same assay as above.
Summary of the method: as §1

Binder | SPOT peptide array binding signal intensity
B2 | 106

The binders below were run against AgHof1 in the same assay as above.
Summary of the method: as §1

Binder | SPOT peptide array binding signal intensity
B2 | 15

What follows are binders tested against AgHse1 in the same assay as above.
Summary of the method: as §1

Binder | SPOT peptide array binding signal intensity
B2 | 542

These binders were tested against AgLsb1 in the same assay as above.
Summary of the method: as §1

Binder | SPOT peptide array binding signal intensity
B2 | ≤ 0

Each binder was assayed against AgLsb4 in the same assay as above.
Summary of the method: as §1

Binder | SPOT peptide array binding signal intensity
B2 | 36

The binders below were run against AgMyo5 in the same assay as above.
Summary of the method: as §1

Binder | SPOT peptide array binding signal intensity
B2 | 0.5

These binders were tested against AgNbp2 in the same assay as above.
Summary of the method: as §1

Binder | SPOT peptide array binding signal intensity
B2 | 590

Each binder was assayed against AgRvs167 in the same assay as above.
Summary of the method: as §1

Binder | SPOT peptide array binding signal intensity
B2 | 3.83

The binders below were run against AgSho1 in the same assay as above.
Summary of the method: as §1

Binder | SPOT peptide array binding signal intensity
B2 | ≤ 0

These binders were tested against AgSla1-D1-D2 in the same assay as above.
Summary of the method: as §1

Binder | SPOT peptide array binding signal intensity
B2 | 44

What follows are binders tested against AgSla1-D3 in the same assay as above.
Summary of the method: as §1

Binder | SPOT peptide array binding signal intensity
B2 | 2.5

What follows are binders tested against CaAbp1-D1 in the same assay as above.
Summary of the method: as §1

Binder | SPOT peptide array binding signal intensity
B2 | 1010

What follows are binders tested against CaAbp1-D2 in the same assay as above.
Summary of the method: as §1

Binder | SPOT peptide array binding signal intensity
B2 | 666

These binders were tested against CaBbc1 in the same assay as above.
Summary of the method: as §1

Binder | SPOT peptide array binding signal intensity
B2 | 156

What follows are binders tested against CaBem1-D1 in the same assay as above.
Summary of the method: as §1

Binder | SPOT peptide array binding signal intensity
B2 | 26

These binders were tested against CaBzz1-D1 in the same assay as above.
Summary of the method: as §1

Binder | SPOT peptide array binding signal intensity
B2 | 73

What follows are binders tested against CaBzz1-D2 in the same assay as above.
Summary of the method: as §1

Binder | SPOT peptide array binding signal intensity
B2 | 79.2

The binders below were run against CaCyk3 in the same assay as above.
Summary of the method: as §1

Binder | SPOT peptide array binding signal intensity
B2 | 112

The binders below were run against CaFus1 in the same assay as above.
Summary of the method: as §1

Binder | SPOT peptide array binding signal intensity
B2 | 178

Each binder was assayed against CaHof1 in the same assay as above.
Summary of the method: as §1

Binder | SPOT peptide array binding signal intensity
B2 | 0.75

Each binder was assayed against CaHse1 in the same assay as above.
Summary of the method: as §1

Binder | SPOT peptide array binding signal intensity
B2 | 11.8

What follows are binders tested against CaLsb1 in the same assay as above.
Summary of the method: as §1

Binder | SPOT peptide array binding signal intensity
B2 | ≤ 0

These binders were tested against CaLsb4 in the same assay as above.
Summary of the method: as §1

Binder | SPOT peptide array binding signal intensity
B2 | 67

These binders were tested against CaMyo5 in the same assay as above.
Summary of the method: as §1

Binder | SPOT peptide array binding signal intensity
B2 | 2.5
